Source: PubChem BioAssay (NCATS)
Activity calls are given as the source filed them.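 How the source made its calls: active means compounds whose dose series gives a full or clear partial fitted curve of increased nuclear translocation; inconclusive means weak partial curve or effect only at the top dose; inactive means no dose-dependent translocation response.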

Target: Glucocorticoid receptor (Homo sapiens) (UniProt P04150)
Experiment: GR-GFP Redistribution (AID 450)
Conditions: U2OS GR-GFP nuclear translocation, laser cytometry, 2 h
Description: NIH Molecular Libraries Screening Centers Network [MLSCN]
NIH Chemical Genomics Center [NCGC]
The glucocorticoid receptor (GR) Redistribution assay (BioImage) enables the visualization of GR cytoplasmic to nuclear translocation by the use of a GR-GFP fusion. GR is normally cytosolic, however ligands such as dexamethasone, cause nuclear translocation where the protein binds to response elements and interacts with various co-factors to modulate transcription. Because both functional agonists and antagonists can induce nuclear translocation, this assay can detect ligands regardless of their effects on gene expression. GR-GFP expressing U20S cells were used here. Dexamethasone was the positive control for translocation and data normalization. Detection of nuclear translocation was performed in 1536-well plates using the Acumen laser scanning plate cytometer (TTP LabTech). Validation of this assay and a detailed protocol have been described.
NCGC Assay Protocol Summary:
GR-GFP U2OS cells were maintained in DMEM with Glutamax and high glucose, 1% v/v penicillin-streptomycin, and 0.5 mg/mL Geneticin. For cell culture, 10% […] fetal bovine serum (FBS) was used (Invitrogen #26140-079). For cell plating 10% dextran, charcoal-stripped FBS (Hyclone SH30068.03) was used. U2OS cells were trypsin treated, suspended in medium, and passed through a 40 um basket filter. The cells were seeded at 600 cells/5 uL/well into clear-bottom black sided 1536-well plates and incubated for approximately 20 hrs, 37degC, 5%, CO2 in a tissue culture incubator. Twenty-three nL of compound was delivered by pin tool and the plates were incubated as above for 2 hrs. The compounds were tested as a 7-point titration ranging from 46 uM to 0.6 nM. The cells were fixed using the Kalypsys Washer/Dispenser station. The fixing protocol involved aspiration of the cell media, addition of 6 uL/well of PBS, aspiration of PBS, addition of 5uL/well of 100% methanol, aspiration of methanol, and addition of 3 uL/well PBS with 1.5 uM propidium iodide (PI). The plates were read by the Acumen Explorer using a 1 x 8 um scan of the whole well area. PI fluorescence triggered the collection of PI and GFP signals. A nuclei population was defined by a 10 to 100 um width and depth filter that eliminated small and large fluorescent particles. Two subpopulations of nuclei were then defined by peak intensity of GFP fluorescence to obtain translocated and untranslocated objects. The number of translocated objects was used for data normalization.
Keywords: NIH Roadmap, MLSCN, MLI, MLSMR, sOGT, qHTS, NCGC
Potency means the concentration at half of the fitted maximal effect.

Chain of Glucocorticoid receptor (Homo sapiens) (P04150 whole entry, looked up): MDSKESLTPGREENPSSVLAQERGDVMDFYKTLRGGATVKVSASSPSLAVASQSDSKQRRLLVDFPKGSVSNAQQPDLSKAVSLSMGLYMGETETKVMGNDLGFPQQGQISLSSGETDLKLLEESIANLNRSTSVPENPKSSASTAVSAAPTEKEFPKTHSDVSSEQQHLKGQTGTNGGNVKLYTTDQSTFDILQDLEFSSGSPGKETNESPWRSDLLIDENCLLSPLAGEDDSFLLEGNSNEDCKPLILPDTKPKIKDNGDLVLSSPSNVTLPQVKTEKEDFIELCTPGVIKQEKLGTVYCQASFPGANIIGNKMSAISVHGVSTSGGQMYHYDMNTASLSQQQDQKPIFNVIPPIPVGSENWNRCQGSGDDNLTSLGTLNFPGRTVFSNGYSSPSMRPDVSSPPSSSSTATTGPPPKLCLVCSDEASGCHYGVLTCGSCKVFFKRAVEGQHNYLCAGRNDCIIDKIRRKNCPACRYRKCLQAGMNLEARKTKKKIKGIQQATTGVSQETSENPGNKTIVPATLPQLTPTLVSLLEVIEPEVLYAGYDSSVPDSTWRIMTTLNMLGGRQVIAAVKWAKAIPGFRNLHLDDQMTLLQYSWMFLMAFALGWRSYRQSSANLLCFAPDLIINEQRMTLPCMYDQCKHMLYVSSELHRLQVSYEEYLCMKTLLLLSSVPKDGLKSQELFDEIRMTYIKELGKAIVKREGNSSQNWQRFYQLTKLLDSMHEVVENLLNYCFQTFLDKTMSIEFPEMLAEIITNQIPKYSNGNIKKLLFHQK

Structure (SMILES)	Potency
Cc1ccc(/C(C#N)=C/c2cccc([N+](=O)[O-])c2)cc1	> 46 µM (inactive)
COC(=O)[C@@H]1O[C@@H](SCCN)[C@@H](O)[C@H](O)[C@H]1O	> 46 µM (inactive)
COc1cccc2c1C(=O)c1c(O)c3c(c(O)c1C2=O)C[C@](O)(C(=O)CO)C[C@@H]3O[C@H]1C[C@H](N)[C@@H](O)[C@H](C)O1	> 46 µM (inactive)
O=C(O)CC(CC(=O)O)n1cccc1	> 46 µM (inactive)
CN(C)CCCN1c2ccc3ccccc3c2Sc2cccc(Cl)c21	> 46 µM (inactive)
O=C(O)/C=C\C(=O)Nc1ccc2c(c1)C(=O)c1cc(F)ccc1-2	> 46 µM (inactive)
CC(C)(C)OC(=O)[C@H]([C@@H]1N[C@@H](C(=O)O)C(C)(C)S1)N1C(=O)c2ccccc2C1=O	> 46 µM (inactive)
O=C(O)/C(Cc1ccc([N+](=O)[O-])cc1)=N/O	> 46 µM (inactive)
Cc1cc(Cl)nc2ccc(Cc3ccc4nc(Cl)cc(C)c4c3)cc12	> 46 µM (inactive)
Cn1c(=O)c2c(ncn2CCSS(=O)(=O)O)n(C)c1=O	> 46 µM (inactive)
CCCC[C@]1(C2CCCC2)Cc2cc(OCC(=O)O)c(Cl)c(Cl)c2C1=O	> 46 µM (inactive)
Clc1ccc(CSCc2ccc(Cl)cc2Cl)c(Cl)c1	> 46 µM (inactive)
c1ccc([C@H](CCN2CCCC2)c2ccccn2)cc1	> 46 µM (inactive)
CSc1ccc2c(c1)N(CCCN(C)C)c1ccccc1S2	> 46 µM (inactive)
CC(C)C[C@@H](N)C(=O)Nc1ccc2ccccc2c1	> 46 µM (inactive)
O[C@H]([C@H](O)[C@@H](O)c1nc2ccccc2[nH]1)[C@@H](O)c1nc2ccccc2[nH]1	> 46 µM (inactive)
C/C(=N/NS(=O)(=O)c1ccc(C)cc1)P(=O)(O)O	> 46 µM (inactive)
O=C(O)[C@@H]1CCCN1Cc1cc2ccccc2c2ccccc12	> 46 µM (inactive)
Cn1c(=O)c2[nH]c(SCc3ccccn3)nc2n(C)c1=S	> 46 µM (inactive)
Cc1nc2cnc(Oc3cccc(Cl)c3)nc2n(C[C@H]2CCCO2)c1=O	> 9.22 µM (inactive)

Structure (SMILES)	Potency
COc1cc(C2SCCCCCCCCCCSC(c3ccc(O)c(OC)c3)SCCCCCCCCCCS2)ccc1O (stereo not given)	> 46 µM (inactive)
CN(C)c1ncnc2c1ncn2CCn1cnc2c(N(C)C)ncnc21	> 46 µM (inactive)
NC(N)=NC(N)=Nc1ccccc1 (tested in a mixture with another compound)	> 46 µM (inactive)
Cc1ccccc1C(=N)c1ccccc1Cc1cccc2ccccc12	> 46 µM (inactive)
C[C@@]1(C(=O)O)CCC[C@@H]1C(=O)O	> 46 µM (inactive)
COC(=O)[C@](C)(N)Cc1ccc(O)cc1	> 46 µM (inactive)
N#CCCn1c(=O)c(-c2cc(F)cc(F)c2)nc2cnc(Oc3cccc(Cl)c3)nc21	> 9.22 µM (inactive)
Nc1ccc(Cc2ccc(N)c(C(=O)O)c2)cc1C(=O)O	> 46 µM (inactive)
O=C(O)/C(Cc1cn[nH]n1)=N\O	> 46 µM (inactive)
CN1CCc2ccccc2[C@@H]1Cc1ccccc1NC(=O)c1sc2ccccc2c1Cl	> 46 µM (inactive)
O=C(O)c1ccc(C(=O)c2ccccc2)c(C(=O)O)c1	> 46 µM (inactive)
Nc1c(S(=O)(=O)O)cc(S(=O)(=O)O)c2ccc(N=Nc3ccccc3)c(O)c12	2.59 µM (active)
CSc1ncnc2c1ncn2CC(=O)[C@H]1CC[C@H]2[C@H]3CCC4=CC(=O)CC[C@@]4(C)[C@@H]3CC[C@@]12C	> 46 µM (inactive)
N=C(N)c1ccc(-c2ccc(-c3ccc(C(=N)N)cc3)o2)cc1	> 46 µM (inactive)
Cn1c(=O)c2[nH]c(/N=N\N3CCN(CCO)CC3)nc2n(C)c1=O	> 46 µM (inactive)
O=C(O)c1[nH]c(=O)[nH]c(=O)c1CN1CCCCC1	> 46 µM (inactive)
O=c1oc2ccccc2c(O)c1/C=N/c1nc(-c2ccc(O)c(O)c2)cs1	> 46 µM (inactive)
C[N+]1(C)CCc2cc(O)c(O)cc2[C@H]1Cc1ccc(O)c(O)c1	> 46 µM (inactive)
O=C(O)c1ccccc1N[C@H](c1ccccc1)c1ccc2cccnc2c1O	> 46 µM (inactive)
CC1=NCC[N@@+]1(CCc1ccccc1)Cc1ccccc1	> 46 µM (inactive)
